Changes are numbered by the printed parent chain. Whole data set: some 24,000 sequences, median “enrichment r” near 0.99, cut for the highest 2% near 3.7. Only a selection was taken, and the highest values are over-represented in it overall.

To fix the notation:
T1: UNK ZnF1-3 (human, UniProt Q9C0B0 31-174)
T1 sequence: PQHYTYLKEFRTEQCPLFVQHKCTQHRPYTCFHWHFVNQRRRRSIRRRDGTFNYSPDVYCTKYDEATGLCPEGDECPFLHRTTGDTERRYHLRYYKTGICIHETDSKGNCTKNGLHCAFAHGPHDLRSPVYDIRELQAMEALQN

B1: chr9:127920631:127920632:-_ENSG00000119414_ENST00000456642|hu_mus|motif|central (ssRNA)
RNA: GGGAGUUCUACAGUCCGACGAUCAAUACGGUCAGGCCACUUAGCCUUUAGUGCAAGAAGAUAAGUGAAGGUCUCCAAACGGUAGUAACCUCUGUCUACAAAAUCACCCAUAAAUAUGUAGUUUGUGUCAGGAACCUGACCUCCCAACAGAGGAUUGAGCAUCA
B2: chr7:140404665:140404666:+_ENSG00000090266_ENST00000247866|hu_hu|hu_hu_hu_mus_False|1_1 (ssRNA)
RNA: GGGAGUUCUACAGUCCGACGAUCUGCUCCUACUCGUCCAGAGAGUUUACAGUGUCAGUCCUCGUCAUCAGGAGGGAUUCCCAGUUCUUCAUCUGUCCACUGUGAAGGAUCUGGAUAUGAAAAGUGACCCAGCACAGCUUCUGACAACAGAGGAUUGAGCAUCA
B3: chr7:109302599:109302600:-_ENSMUSG00000063550_ENSMUST00000070165|mus_mus|FALSE|FALSE (ssRNA)
RNA: GGGAGUUCUACAGUCCGACGAUCAGAGUCAUCUUCUCCAUCCUGCUGAUUGUUCUCAUCAACAGGUUUGCUCAGGAAGCUAAAUCUUUCUCCAUUUUCUGGAUACUCAGAGGGUGAAGCUAGAUCUUCUGAAUCAUGAUUAACCAACAGAGGAUUGAGCAUCA
B4: chr8:26227902:26227903:+_ENSG00000221914_ENST00000315985|hu_hu|motif|central (ssRNA)
RNA: GGGAGUUCUACAGUCCGACGAUCGGAAUGCCAACCCUAAUUCACUUUGUCUUGAAAUAUAUACAGAUUGUUUGUAGUAGCGGCGGCAAUGAUAUUUUCCUUGGGGUGCCAGGCUGUGUGAAGGAUUUUCUUAUUGAAGUCUAGCAACAGAGGAUUGAGCAUCA
B5: 16983635_16983755_221_5pUTR_ENSMUSG00000063358_ENSMUST00000069107|mouse|control|control (ssRNA)
RNA: GGGAGUUCUACAGUCCGACGAUCGACCAUCUCCGGGCCCGCCGCCGCCGCCGCCGCCAUGUUGGCUGCACAGCCGCCGCCGCCGCCGCCGCCGCCGCGUUCGGUUCGACGCUUCGCGGCUGCCGCUCGACUUAUGCUGCGCUUCAACAGAGGAUUGAGCAUCA
B6: chr3:179287964:179287965:+_ENSG00000136518_ENST00000429709|hu_hu|hu_hu_hu_mus_True|18_18 (ssRNA)
RNA: GGGAGUUCUACAGUCCGACGAUCCUUGAGUGGUGAGAUGGCCUCCAUGUUCUCCCUGGGCACGCGGAGGGCAUUGGUGUCUAUGUAGUAGGUGGGCCCGCCCUGCUUGCCUUUGUCGCCAUCUAUUUCCAUCAUUGUACUUCCCAACAGAGGAUUGAGCAUCA
B7: chr5:171327072:171327073:-_ENSG00000072803_ENST00000265094|hu_hu|FALSE|FALSE (ssRNA)
RNA: GGGAGUUCUACAGUCCGACGAUCUACCAGCUCUGCUGCACACAGAGACCUGGCAUCCAGGUACGAAAGAAUGUUUUCUGCUAUGUGAUCUAAGCCUUGCUCUGGUAAAGCGGUAAUAAAGUCCCGCUGCAACAUGGGCUUCAGCAACAGAGGAUUGAGCAUCA
B8: 97033003_97034721_1993_CDS_ENSG00000121152_ENST00000240423|human|control|control (ssRNA)
RNA: GGGAGUUCUACAGUCCGACGAUCCCUGUGGUUUGCCUCUGCAUCUGCCUCCUUUCCGGAGAGCGCUGUCAGCAGACUCCACAUGCUCUGCUUCAGUUUCUUCAUGUCCAUCUUUUUGGCAGUCUUGGCAUAGUGAAUUUCAAUCAACAGAGGAUUGAGCAUCA
B9: chr2:151796264:151796265:-_ENSMUSG00000027459_ENSMUST00000062047|mus_mus|motif|central (ssRNA)
RNA: GGGAGUUCUACAGUCCGACGAUCUGUUCGGCUGGCCUCAGAUGGGGACACAGGACUAUCACACAAGUUGAUGAGGCUGCGGAGGAUGUCGAGGUCCAGUUGGGGCCGGCGGCCAGAACAGGGCAGGACUCGGCGACUGGGUGUCAACAGAGGAUUGAGCAUCA
B10: chr17:38438176:38438177:+_ENSG00000171475_ENST00000323571|hu_mus|FALSE|FALSE (ssRNA)
RNA: GGGAGUUCUACAGUCCGACGAUCCCCCCUGACCAUGUAGCUAGGGACUGAGAGUCACAGGGAAGGGAAAGCUUACACCUGGAAUGUGAAGAAUCUGAUUUACAGCUGAUGGCAGGUUGGGUUUCCAGAAGGGCAGACAGCGCACAACAGAGGAUUGAGCAUCA
B11: chr2:125499325:125499326:+_ENSMUSG00000091337_ENSMUST00000164756|mus_mus|FALSE|FALSE (ssRNA)
RNA: GGGAGUUCUACAGUCCGACGAUCGAGCUCUUCGGUCAGUCGAUUGACAACCAUCAGCGAAAACAGCUCUUCGAUAAAAGCUAGCUGGUCGAAAGGGCUCUUCUCACACCGCGCCUGAAAGCCGCCAUCCAGGGCAUCUCCGGCCAACAGAGGAUUGAGCAUCA
B12: chr1:163116941:163116942:-_ENSG00000143248_ENST00000313961|hu_mus|FALSE|FALSE (ssRNA)
RNA: GGGAGUUCUACAGUCCGACGAUCACAAAGCAGUCAGAAAGAACCAAAAAAAAGAAAAAAAAAAGAAAAAGAAAAAAGUGAGGGCUCUUAGACAACAGAUCCACAUAACCAAACUAACAUGAGCGAAAGAGUUAGCAACACAGCCAACAGAGGAUUGAGCAUCA
B13: chr6:144948378:144948379:-_ENSMUSG00000030268_ENSMUST00000111742|mus_mus|FALSE|FALSE (ssRNA)
RNA: GGGAGUUCUACAGUCCGACGAUCAGGGAACACCAGGCCAGCAGGGCUGCAUGGGGAGCCCAAAUCUGCCCCAAUUAGAAACAAACAAACAAAAAAAAAACAACCAAAACAAAAAACAAAAGAACCUCACCAGCAAAAGAAACACAACAGAGGAUUGAGCAUCA
B14: chrX:71549762:71549763:+_ENSMUSG00000019087_ENSMUST00000019231|mus_mus|mus_mus_mus_hu_False|8_18 (ssRNA)
RNA: GGGAGUUCUACAGUCCGACGAUCAAACCCGUGUACUUCUUAUUGUUAGCACAACAUCACCAGAAAACGAUAACGACAGCCAAGCAGGACAGACAGUUAAGUAGUACUUCCACACUCCGCAAAUUCAAGGAACCUCAAACCUUACAACAGAGGAUUGAGCAUCA
B15: chr14:76904430:76904431:+_ENSMUSG00000022010_ENSMUST00000022587|mus_mus|mus_mus_mus_hu_True|58_98 (ssRNA)
RNA: GGGAGUUCUACAGUCCGACGAUCUGCAGCCAAAAACAGAGAGAGGGAAAAAAAGAGGGAACACCAGCAGCCUUGUACAAACUAGAUAAAAUCUUCUGGCUUUCCGCAGCCCAGGGAGAAACAGAAAACGGCAGCCCUAAUUUACAACAGAGGAUUGAGCAUCA
B16: chr14:76904430:76904431:+_ENSMUSG00000022010_ENSMUST00000022587|mus_mus|mus_mus_mus_hu_True|8_98 (ssRNA)
RNA: B15 RNA with C77U, A80G, A127U, C128G, G130U, C131G, A132C, G133U, C134G, C135G
B17: chr3:9412954:9412955:+_ENSG00000134077_ENST00000452837|hu_mus|hu_hu_hu_mus_False|58_68 (ssRNA)
RNA: GGGAGUUCUACAGUCCGACGAUCGGUUGAUAUCUCUUCUUUGAUGGCUGGAUUUUCAUAAUAGUCCAAGAUAUGAGAAUCUAAAGCGCUGCUGGCAUGCUUUUUCUUACCAUCUUUCUCAUCUGCUUUGUCUCCUUGUCCACACAACAGAGGAUUGAGCAUCA
B18: chr16:94664741:94664742:+_ENSMUSG00000040785_ENSMUST00000117648|mus_hu|mus_mus_mus_hu_False|1_78 (ssRNA)
RNA: GGGAGUUCUACAGUCCGACGAUCUGGUACUGAUCUUGGUAGCUGAUAUUCAGGAGAAAUGUUGGCCAAGGGUGUAUAUAUGCUGGUGUACUGGGGCAAACCUGGUAACACGUUUAUGUAUGCUGGCGGUGUCUGGGUGCCAAACAACAGAGGAUUGAGCAUCA
B19: chr5:37680062:37680063:+_ENSMUSG00000029121_ENSMUST00000031004|mus_hu|mus_mus_mus_hu_False|1_8 (ssRNA)
RNA: GGGAGUUCUACAGUCCGACGAUCUUUGGGUGUAGCUGGUACCUCGUACACAGGACCGUCAUACAUGCCCCUGGAAACCCCUUGCAAUCCAAAAACCUUAUUCCUGAUUUUGACGCGCUGGUACAGGUGCUCUGGGAAUGGCUUCAACAGAGGAUUGAGCAUCA
B20: chrX:98862621:98862622:+_ENSMUSG00000034160_ENSMUST00000044475|mus_hu|mus_mus_mus_hu_False|18_28 (ssRNA)
RNA: GGGAGUUCUACAGUCCGACGAUCCUGCAUCUCCUUUAGAGUGUUUCCCAUAUUAGAGUAGGCAUCAGCAAAGGUAGGACUGAUUCGAAUAGCCUCCUUAUAAUGCAUCAGUGCUUCCUGCAGCUUGCCCUGCUGCUGCAGUACCAACAGAGGAUUGAGCAUCA
B21: chr7:135840685:135840686:-_ENSMUSG00000048170_ENSMUST00000057557|mus_mus|FALSE|FALSE (ssRNA)
RNA: GGGAGUUCUACAGUCCGACGAUCCAACUCCCUUGAUUUAUCAAGGCCGACCCUGUUUCCUUGGUUAGCAGGGAAGAAUCUAAGGGACCACUGAUUGAUCUUCACACACAGCAGAUGAGAUUAACAGCAAGGUUCUAACUUUUCCAACAGAGGAUUGAGCAUCA
B22: 128051196_128051651_161_3pUTR_ENSG00000163161_ENST00000285398|human|control|control (ssRNA)
RNA: GGGAGUUCUACAGUCCGACGAUCCGCCGCCGAGGGAACCGCUUCCUGAGGGUCGUUCCCCGGGGCGUCCUCUUCAUCAUCCUCUUCAUCCUCAUAGUGCCGCUUCCUGGAUUUCUUCUUGUCGCGGUCCGCUCGGUCUCUUUUCAACAGAGGAUUGAGCAUCA

The assay addresses T1, UNK ZnF1-3. Description: nsRBNS (natural sequence RNA bind-n-seq); RBNS binding buffer (assumed for nsRBNS): 25 mM Tris pH 7.5, 150 mM KCl, 3 mM MgCl2, 0.01% Triton X-100, 500 ug/ml BSA, 20 U/ml SUPERase-In, 4 C; UNK is unkempt and MSI1 is Musashi-1; names of the RNAs are library labels; protein concentration not given here; high values mean tight binding.
B1 registered a binding signal of 0.995 enrichment R.
With B2 the figure was 1.35 enrichment R; with B3, 0.565 enrichment R.
The value for B4 was 1.11 enrichment R; that for B5 was 0.486 enrichment R.
In turn, B6 had a binding signal of 0.497 enrichment R.
Molecule B7 returned a binding signal of 1.05 enrichment R.
In the case of B8, the binding signal came out at 0.375 enrichment R.
The value for B9 was 0.777 enrichment R; that for B10 was 1.6 enrichment R; that for B11 was 1.3 enrichment R.
With B12 the figure was 10.6 enrichment R; with B13, 7.87 enrichment R; with B14, 1.46 enrichment R.
The value for B15 was 3.56 enrichment R; that for B16 was 3.33 enrichment R.
As for B17, the binding signal worked out at 0.465 enrichment R.
Consider B18, for which the binding signal was 0.93 enrichment R.
With B19 the figure was 0.776 enrichment R; with B20, 1.08 enrichment R.
Regarding B21, the binding signal was 1.03 enrichment R.
The value for B22 was 0.493 enrichment R.

Values taken from PMC12136788.
